Assay results published in PubChem BioAssay (NCI).
Where “and” joins values, the source holds several entries; their conditions need not be identical. Equal values may be shown once. The panel holds about 83,000 compounds, 20% with a hit somewhere; the sample as a whole holds those more often.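 Single-dose data. Exposure time 48 hours. Values below 10 considered active.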 Unmarked numbers belong to inactive results. Calls of active or inactive are those of the source.

Tested on: MDA-MB-468 breast
Assay: NCI-60 one-dose screen, 48 h (100 = growth as untreated, 0 = no growth, -100 = all killed)
Conditions: 10 µM unless noted

| SMILES | growth |
| --- | --- |
| COc1ccc(/C=C2\N=C3SC=C(N)N3C2=O)cc1 | -31.9% (active) |
| Cn1ccnc1C(=O)/C=C/c1ccc(NC(=O)c2c(F)c(F)c(F)c(F)c2F)cc1 | 92.1% |
| CC(C)[C@H]1c2[nH]c3ccccc3c2C[C@H]2C(=O)N(CCCCCCC(=O)NO)CC(=O)N12 | 64.2% |
| COc1ccc(/C=C/c2nc(N3CCOCC3)c3nc(Cl)c(Cl)cc3n2)cc1OC | 101% |
| Cc1cc(N2CCCC2)nc(N(CCCNc2ccnc3cc(Cl)ccc23)Cc2ccccn2)n1 | 53.2% |
| C[C@@H]1CCC[C@H]1CC(N)C(=O)O (some centres undefined) | 92.8% |
| O=C(c1ccccc1)C1CCC1 | 110% |
| Cc1ccc(S(=O)(=O)OC[C@@]2(C)CC[C@]3(C)CC[C@]4(C)C(=C3C2)C=C[C@@H]2[C@@]3(C)CCCNC(C)(C)[C@@H]3CC[C@]24C)cc1 | -88.5% (active) |
| C=CCN(CCOC(=O)c1ccc([N+](=O)[O-])cc1)CCOC(=O)c1ccc([N+](=O)[O-])cc1 | 105% |
| CCC(c1ccc(OC)cc1)C(CC)c1ccc(O)c(CN2CCN(C)CC2)c1 (centres undefined) | 30% |
| Cc1cc2nc(CC(=O)c3ccccc3)c(=O)[nH]c2cc1C | 103% |
| COC(=O)c1c(C)nc(C)c2c1C(=O)C(Br)=C(NCCN1CCOCC1)C2=O | 83.4% |
| CCCCCc1ccc(S(=O)(=O)Nc2cc(-c3csc(NC(=O)CN4CCN(C)CC4)n3)ccc2OC)cc1 | 35.2% |
| O=C(/C=C/c1ccco1)Nc1ncc(Cc2ccc(F)cc2)s1 | 21.5% |
| Cn1c(=O)c2[nH]c(SC/C(=N/O)c3ccc(Br)cc3)nc2n(C)c1=O | 47.1% |
| COc1ccc(/C=C2\COc3ccc(O)cc3C2=O)cc1OC | 103% |
| CC1(C)CC[C@]2(C(=O)O)CC[C@]3(C)C(=CC[C@@H]4[C@@]5(C)CC/C(=N\OCCC#N)C(C)(C)[C@@H]5CC[C@]43C)[C@@H]2C1 | 106% |
| CN(C)C(=S)SC(=S)N(C)C | 91.4% and 95.3% |
| COc1ccc(Cc2cnc(NC(=O)c3cc(C)oc3C)s2)cc1 | 14.8% |
| CC(C)N=C1CCCC1C(=S)SSC(=S)C1CCCC1=NC(C)C (centres undefined) | 63.6% |

| SMILES | growth |
| --- | --- |
| O=c1cc(CSc2nnc(-c3ccc(F)cc3)o2)c2ccc3ccccc3c2o1 | 101% |
| CC/C=C\C[C@H]1CC=C2C(=O)C=C[C@@H]2CC=CCCCC(=O)O[C@@H](CCCCC)CC=C2C(=O)C=C[C@@H]2CC=CCCCC(=O)O[C@@H](CCCCC)CC=C2C(=O)C=C[C@@H]2CC=CCCCC(=O)O[C@@H](CCCCC)CC=C2C(=O)C=C[C@@H]2CC=CCCCC(=O)O1 | 29.8% [7.9 µM] |
| c1csc(C2=NN3C(C2)c2ccccc2OC3c2ccncc2)c1 (centres undefined) | 103% |
| Cc1ccc(-c2cc(-c3ccc(C)cc3)nc(N3CCN(CCNc4ccnc5cc(Cl)ccc45)CC3)n2)cc1 | 36.4% |
| O=CNc1c(Cl)cc2c(c1Cl)Cc1cc([N+](=O)[O-])ccc1-2 | -3.02% (active) |
| N#CSc1c[nH]c2ccc(/C=C/C(=O)/C=C(/C=C/c3ccc4[nH]cc(SC#N)c4c3)OB(F)F)cc12 | -49% (active) |
| COC(=O)[C@]12CCC(C)(C)C[C@H]1C1=CC[C@@H]3[C@@]4(C)C/C(=C/c5cccnc5)C(=O)C(C)(C)[C@@H]4CC[C@@]3(C)[C@]1(C)CC2 | -22.5% [100 µM] (active) |
| COc1cc(/C=C(/c2ccccc2)[N+](=O)[O-])c(OC)c2c1OCO2 | -81.4% (active) |
| COc1ccc(/C=C2\N=C3Sc4cc(Cl)ccc4C(=O)N3C2=O)cc1 | 113% |
| COc1ccc(-c2nc(-c3cc(OC)cc(OC)c3)[nH]c2-c2ccc(OC)cc2)cc1 | 31.4% |
| CC1CCN(CCOc2ccc(CNc3ccc4nc(CCC5CCCCC5)[nH]c4c3)cc2)CC1 | 14.2% |
| S=C1CCCCCN1 | 108% |
| CCc1nnc(NC(=O)c2ccoc2COc2ccccc2)s1 | 52.7% |
| Cc1cc(-c2ccc(N=Nc3c(S(=O)(=O)O)cc4cc(S(=O)(=O)O)cc(N)c4c3O)c(C)c2)ccc1N=Nc1cc(S(=O)(=O)O)c2ccccc2c1O | 105% |
| CCc1ccc(/C=C/c2ccc(O)c3ncccc23)[n+](C)c1 | 19.6% |
| COc1c(N2CC3CCCN(C(C)=O)C3C2)c(F)cc2c(=O)c(C(=O)N[C@H]3C(O)[C@@H](O)C(CO)O[C@H]3O)cn(C3CC3)c12 (some centres undefined) | 98% |
| O=C1C(SCc2ccccc2)=C(Cl)CN1c1ccccc1 | 79.7% |
| CCN(CC)CCC(CNc1ccnc2cc(Cl)ccc12)c1ccc(OC)cc1 (centres undefined) | 9.36% (active) and -3.58% (active) |
| N=C(N)c1ccc(-c2ccc(-c3ccc(Cl)c(Cl)c3)s2)nc1 | -65.4% (active) |
